Experimental findings from the supplement of paper PMC5940239 are described below.

pIC50: −log10 of the molar value.

The subject of the assay is Madurella mycetomatis MM55. Conditions: 7 days.
The pIC50 is −log10 of the IC50, conventionally taken in molar units. A higher pIC50 goes with a small IC50. As for `FC(F)(F)c1cc(NCCc2ccccc2)nc(-c2ccccn2)n1`, the pIC50 was 4.26. The figure for `COc1ccc(CCN2CCC(NCc3cccc(N(C)C)c3)CC2)cc1` is 4.61; for `CC(C)(C)c1ccc(N[C@@H]2CCCC[C@H]2NC(=O)c2ccco2)cc1` it is 4.28; for `CCCCCCCCCCCCCCCCOP(=O)([O-])OCC[N+](C)(C)C` it is 4.23. As for `O=C(Nc1nc(-c2ccccn2)cs1)c1cncn1-c1ccccc1`, the figure is 4.97; as for `O=C(Nc1nnc(-c2ccc(Cl)s2)o1)c1ccc(Cl)s1`, 4.27; as for `N=C(N)c1ccc(-c2cc(-c3ccccc3)on2)cc1`, 4.28. The molecule `CC(c1cc(Cl)cc(Cl)c1)N(C)c1ncc2c(N)nc(N)nc2n1` (configuration not stated) had a pIC50 of 4.33. The figure for `CN1CCC(NCc2cccc(-c3ccc(S(=O)(=O)NCc4ccccc4)cc3)c2)CC1` is 4.39; for `O=C(c1ccco1)N(CCCn1ccnc1)c1nc2c(Cl)cccc2s1` it is 4.23; for `CN1CCN(CCCOc2ncc(Nc3ncc(-c4ccc(C(F)(F)F)c(F)c4)nc3C(N)=O)cn2)CC1` it is 4.59.

Molecule `O=C(NC1CC1)c1ccc(N2CCOc3ccc(Cl)cc32)s1` had a pIC50 of 4.46. This pIC50 and that of the molecule before are within 0.2 log units of each other. The figure for `COc1ccc(-c2cnc3ccc(N4CCCC4)nn23)cc1OC` is 4.19; for `CN1CCC(c2cc(-c3ccncc3)c(-c3ccc(F)cc3)[nH]2)CC1` it is 4.25. As for `COc1cccc(-c2cc3c(Nc4cccnc4)nccc3[nH]2)c1`, the figure is 4.29. The figure for `Cc1ccc2c(c1C)NC(=O)C21NN=C(c2ccccc2)S1` (configuration not stated) is 4.42; for `COc1ccccc1CNC(=O)c1cc(C2CC2)nc2c1cnn2C(C)C` it is 4.29.

Take `CC1=Nc2ccc(Cl)cc2C(O)(c2ccc(C)cc2)N1CCN1CCCCC1` (configuration not stated): the pIC50 was 4.31. This pIC50 and that of the molecule before are within 0.2 log units of each other. The figure for `CCc1c(C)nc(-n2nc(C)cc2NC(=O)c2ccccc2SC)[nH]c1=O` is 5.17; for `CCC(Sc1nc2ccccc2o1)C(=O)Nc1nccs1` (configuration not stated) it is 4.43; for `COc1cc(C2=NCCN2)cc2cc(-c3ccc(C4=NCCN4)cc3)oc12` it is 4.32.

The molecule `O=C(c1cc2ccccc2o1)N1CCN(Cc2ccc3c(c2)OCO3)CC1` gave a pIC50 of 4.35. As for `c1ccc(C[C@@H]2CN(c3nccc(Oc4ccc(-n5ccnc5)cc4)n3)CCN2)cc1`, the figure is 4.23. The figure for `CC(C)(C)n1nc(Cc2ccc(F)c(Cl)c2)c2c(N)ncnc21` is 4.21. The figure for `Cc1ccc(-c2nc(CN(Cc3ccccn3)C(C)C)cs2)o1` is 4.27; for `COc1ccc(C2=NN(C3CCCCCC3)C(=O)[C@@H]3CC=CC[C@H]23)cc1OCCCCOc1ccc(-c2nn[nH]n2)cc1` it is 4.73.

Molecule `CCCn1nnc(NC(=O)COc2ccc(C3CCCCC3)cc2)n1` gave a pIC50 of 4.18. As for `CCCn1c(NC(=O)c2ccc3ccccc3n2)nc2ccccc21`, the figure is 5.43; as for `Cc1cc(C)c2cc(C(=O)NC3CCCCCCC3)[nH]c2c1`, 4.19; as for `O=C1N(Cc2cc3ccccc3s2)CC2CN(Cc3ccccc3)CCN12` (configuration not stated), 4.24. In the case of `O=C(c1ccc(NCCO)cc1)C1C[C@H]1c1ccc(Cl)cc1` (some centres not stated), the pIC50 was 4.91.

Consider `CNC(=O)c1nn(C)c2c1C(C)(C)Cc1cnc(Nc3ccc(N4CCN(C)CC4)cc3)nc1-2`, for which the pIC50 was 4.97. As for `c1cncc(NCc2ccc(-c3cc4ccncc4cc3OC3CCNCC3)s2)c1`, the pIC50 was 4.27. The figure for `COc1cc(CN2CCC3(C=Cc4ccccc43)CC2)cc2c1OCO2` is 4.55; for `Cc1ncc(-c2ccnc(Nc3ccc(S(C)(=O)=O)cc3)n2)n1C(C)C` it is 4.18.

With `CN(C)c1cc(NC(=O)Nc2ccccc2)c2ccccc2n1`, the pIC50 was 4.85. This pIC50 is 0.67 log units higher than that of the molecule before. The figure for `c1ccc2c(c1)CN(CC1CC1)CC1(CCN(Cc3c[nH]c4cnccc34)CC1)O2` is 4.20.
